# From PubChem BioAssay
# An excerpt weighted towards active compounds, which were near 22% of everything screened.
# CYP2C19 inhib – blockers of cytochrome P450 2C19 activity – biochemical, luminescence, ADME assay, primary screen; P33261; CYP2C19 Supersomes, luciferin-H EGE luminescence, 30 min; inhibition, % at 5 µM; 21% of 96,000 active; AID 778, 2007;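 active = CYP2C19 inhibition above a set limit at 5 µM in the primary screen, cut at about 50% in these data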
# Target sequence (P33261 whole entry, looked up): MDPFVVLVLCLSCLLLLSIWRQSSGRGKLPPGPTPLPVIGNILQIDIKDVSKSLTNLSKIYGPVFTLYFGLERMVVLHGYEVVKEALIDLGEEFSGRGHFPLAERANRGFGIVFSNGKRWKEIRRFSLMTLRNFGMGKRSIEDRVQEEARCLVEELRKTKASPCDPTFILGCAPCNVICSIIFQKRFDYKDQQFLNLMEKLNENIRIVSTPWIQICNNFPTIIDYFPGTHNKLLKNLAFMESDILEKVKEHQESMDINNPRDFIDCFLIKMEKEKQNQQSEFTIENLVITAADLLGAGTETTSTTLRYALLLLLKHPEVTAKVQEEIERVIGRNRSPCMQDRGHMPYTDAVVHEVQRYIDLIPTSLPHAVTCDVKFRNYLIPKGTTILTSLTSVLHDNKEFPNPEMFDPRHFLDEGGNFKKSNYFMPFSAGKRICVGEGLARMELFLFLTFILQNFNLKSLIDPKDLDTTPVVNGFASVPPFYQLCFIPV
# CYP2C19 activ – human CYP2C19 activators, primary screen, biochemical, luminescence | activation factor at 5 µM | recombinant CYP2C19, luciferin-H EGE luminescence; hits give high values; 0 = fully inhibited enzyme, 1 = untreated enzyme | Cytochrome P450 2C19 (Homo sapiens), P33261 | 96,000 tested, under 10 active;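 active = activation factor of at least 2 at 5 µM in the primary screen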
# CYP2C9 inhib – blockers of cytochrome P450 2C9 activity – biochemical, luminescence, ADME assay, primary screen; CYP2C9 Supersomes, luciferin-H conversion; inhibition, % at 5 µM; 20% of 96,000 active; AID 777, 2007;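 active = blocking of liver enzyme CYP2C9 beyond about 50% at 5 µM, limit read from the data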
# E-sel TNF inh – E-selectin induction blockers in HUVEC – imaging, immunofluorescence, high content, primary screen. HUVEC TNFa-induced E-selectin immunofluorescence. inhibition, % at 2 µM. 0.71% of 120,000 active;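 active = inhibition above the batch mean plus 3 SD, and confirmed as a hit on visual image review, cut at about 43% in these data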
# F-actin modifier – modifiers of F-actin cytoskeleton organization, primary screen, imaging, HUVEC, phalloidin staining, high-content imaging; HUVEC TNFa F-actin phalloidin imaging; inhibition, % at 2 µM; 0.18% of 91,000 active; AID 836, 2007;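 active = inhibition above the batch mean plus 3 SD and confirmed as a hit by visual image inspection, cut at about 30% in these data, passing the limit was not always enough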
# CYP2C9 activ – human CYP2C9 activators, primary screen, biochemical, luminescence; AID 1024, 2008; activation factor at 5 µM; recombinant CYP2C9, luciferin-H conversion; hits give high values; factor 1 = untreated enzyme, 0 = blocked; Cytochrome P450 2C9 (Homo sapiens), P11712; 1.4% of 96,000 active;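 active = activation factor of 2 or more for CYP2C9 at a 5 µM dose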
# Hits are given with their value; n = inactive; x = no result shown.
SMILES,CYP2C19 inhib,CYP2C19 activ,CYP2C9 inhib,E-sel TNF inh,F-actin modifier,CYP2C9 activ
Cc1occc1-c1nnc(SCC(=O)Nc2nccs2)n1Cc1ccco1,72,n,55,n,n,n
Cn1c(Cn2c(=O)sc3ccccc32)nnc1SCC(=O)N1CCN(c2ccccc2)CC1,x,x,x,n,x,x
CC1=C(C(=O)OCc2ccccc2)C(c2ccc(N(C)C)cc2)NC(=O)N1 (stereo not drawn),x,x,x,n,n,x
O=C(CCc1ccc(S(=O)(=O)N2CCCCC2)cc1)c1nnc(-c2ccccc2)o1,74,n,n,n,x,n
CCn1cc(/C=N/NS(=O)(=O)c2ccc(C)cc2)c(C)n1,88,n,83,n,n,n
O=S1(=O)CCN(Cc2ccc(Cl)c(Cl)c2)CC1,54.2,n,n,n,n,n
COc1ccc(C2C3=C(CCCC3=O)Nc3nc(C(F)(F)F)nn32)cc1OC (stereo not drawn),n,n,n,n,x,n
O=C1CCC(/C=C/c2ccccc2)=NN1Cc1ccccc1Cl,n,n,n,x,n,n
Cc1ccc(NCc2nnc(SCC(=O)Nc3cc(C)on3)n2C)cc1,x,x,x,n,n,x
CCn1cc(/C=N/NS(=O)(=O)c2ccc(OC)cc2)c(C)n1,87,n,69,n,n,n
COc1ccc(S(=O)(=O)c2c(N)n(Cc3ccco3)c3nc4ccccc4nc23)cc1,n,n,n,n,n,n
O=C(Nc1ccc(Cl)cc1C(=O)NCc1cccnc1)c1ccco1,n,n,57.6,n,n,n
CN(C)/C=C/C(=O)c1ccc(-c2ccc(Cl)cc2Cl)o1,x,x,x,n,x,x
Clc1cccc(Cl)c1/C=C/c1nc2ccccc2[nH]1,n,n,84,n,n,n
COc1cc2c(cc1NCc1ccccn1)oc1ccccc12,x,x,x,n,n,x
COc1ccc(NC(=O)Nc2cc(C)ccc2OC)cc1,95,n,n,n,n,n
CCOC(=O)C(C#N)C(Cc1ccccc1)c1ccco1 (stereo not drawn),92,n,70,n,n,n
COc1ccc(-c2csc(Nc3cccnc3)n2)cc1,n,n,n,n,n,n
O=C(Nc1ccc(-c2nc3cccnc3s2)cc1)c1ccco1,n,n,n,n,x,n
CC(=O)c1sc2nc(C)cc(C)c2c1N,n,n,n,n,n,n
CCCc1cc(N2CCN(c3ccccn3)CC2)n2nc(C)c(-c3ccccc3)c2n1,n,n,53.6,x,n,n
Cc1cc([N+](=O)[O-])ccc1NCc1ccccc1,87.2,n,51.9,n,n,n
COc1cc(/C=C2\SC(c3ccc(C)cc3)=NC2=O)cc(OC)c1OC,n,n,63,n,n,n
Cc1ccc(C(C)C)c(OCCN)c1,n,n,n,x,n,n
CC(=O)N(CCc1ccccc1C)Cc1cc2cc3c(cc2[nH]c1=O)OCO3,75,n,54,n,n,n
SMILES,CYP2C19 inhib,CYP2C19 activ,CYP2C9 inhib,E-sel TNF inh,F-actin modifier,CYP2C9 activ
O=C(Nc1nccs1)c1ccc(-c2ccc([N+](=O)[O-])cc2)o1,x,x,x,n,x,x
Cc1cc(C)nc(SCC(=O)Nc2ccc(N3CCOCC3)c(Cl)c2)n1,n,n,52,n,n,n
CCOC(=O)C1CCCN(C(=O)c2cc(-c3ccccc3)on2)C1 (stereo not drawn),n,n,n,n,n,2.5
CCCCCCN1C(=O)C(O)=C(C(C)=O)C1c1ccc(Cl)cc1 (stereo not drawn),n,n,75.3,n,x,n
CC1CCCC(C)N1C(=O)Cc1ccccc1 (stereo not drawn),76,n,n,n,n,n
O=C(NCCCN1CCOCC1)/C(=C/c1ccc(F)cc1)NC(=O)c1ccccc1,x,x,x,n,x,x
COc1cccc(C2=NOC(C(=O)N3CCN(C(=O)c4ccco4)CC3)C2)c1 (stereo not drawn),n,n,n,n,x,n
O=C1C2C(C(=O)N1Cc1ccco1)C1C=CC2C12CC2 (stereo not drawn),n,n,n,n,n,n
CC(C)(C)C(=O)c1cnc(Nc2ccccc2Cl)s1,n,n,n,n,n,n
CCOCC(=O)Nc1ccc([N+](=O)[O-])cc1C,x,x,x,n,x,x
Cc1ccccc1-n1c(=O)cc(NCC2CCCO2)[nH]c1=O (stereo not drawn),x,x,x,n,n,x
O=C(NC1CCCC1)C(c1ccc(Cl)cc1)N(Cc1ccc(F)cc1)C(=O)CCl (stereo not drawn),x,x,x,n,x,x
CCN(CC)S(=O)(=O)c1ccc2c(c1)c(=O)c(C(=O)NCCCN(C)c1ccccc1)cn2C,n,n,57,n,x,n
O=C(CSc1nnc2sc3ccccc3n12)c1ccco1,51.2,n,n,n,n,n
CCOc1ccc2c(C)c(Cl)c(=O)oc2c1,n,n,n,n,x,n
CCn1cnc2cc(NCc3nc4ccccc4n3Cc3ccccc3)ccc21,x,x,x,n,n,x
CCn1c(CNc2ccc(C(=O)O)cc2)nc2ccccc21,n,n,n,n,n,n
Cc1noc(C)c1CSc1nnc2scc(-c3ccccc3)n12,n,n,n,n,n,n
COC(=O)CSc1nnc(-c2sc3cc(OC)ccc3c2Cl)n1C,56,n,n,n,n,n
CCn1c(COc2ccc(=O)n(-c3ccccc3)n2)nnc1SCc1ccccc1C,n,n,61,x,x,n
COc1ccc(CCN(C(=O)c2cccc(F)c2)C2CC(=O)N(c3ccc(OC)cc3)C2=O)cc1 (stereo not drawn),67,n,53,n,n,n
COCc1cc(C)nc(SCC(=O)Nc2ccc(C)c(C)c2)c1C#N,n,n,n,n,x,n
CC(Sc1nnc(-c2cccs2)n1-c1ccccc1)C(=O)NCc1ccc2c(c1)OCO2 (stereo not drawn),75,n,93,n,n,n
COc1cc(S(=O)(=O)NCC2COCCO2)ccc1-n1cnnn1 (stereo not drawn),n,n,n,n,n,n
O=C1CC(c2ccccc2)CC(O)=C1C=NC1CCCCC1 (stereo not drawn),n,n,n,n,n,n
COc1ccccc1-c1nc(C#N)c(N2CCc3ccccc3C2)o1,84,n,75,x,n,n
COCCOC(=O)C1=C(C)NC2=C(C(=O)CCC2)C1c1cc2c(cc1Br)OCO2 (stereo not drawn),96,n,79,x,n,n
COc1ccc(C(=O)CC2OC(=O)c3c2ccc(OC)c3OC)cc1 (stereo not drawn),80,n,n,n,x,n
